Screening data: PubChem BioAssay, several laboratories
RAM network inh – inhibitors of the yeast RAM network. 190,000 tested, 1.8% active. AID 868. inhibition, % at 50 µM. S. cerevisiae dse1pr::URA3 reporter, 5-FOA growth OD615, 2 d; analog-sensitive cbk1-as2 kinase mutant strain;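 active = inhibition above a set limit, 3 SD over mean compound inhibition, cut at about 8.4% in these data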;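 also: 0% = DMSO-only wells with no growth and 100% = 10 µM 1-NA-PP1 full growth; inhibition rescues growth on 5-FOA so higher OD means more RAM inhibition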
CHOP inh – CHOP inhibition in unfolded protein response. CHO-K1 CHOP-promoter luciferase, tunicamycin-induced, 15-18 h. inhibition, % at 10 µM. AID 2732. 220,000 tested, 3.8% active;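 active = compounds that reduced the stress-induced luciferase reporter signal by more than about 70% of percent inhibition, limit read from the data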;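 also: 0% = tunicamycin plus vehicle and 100% = wells without tunicamycin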
WT yeast gro inh – growth inhibition of WT yeast, mitochondrial fusion screen. 190,000 tested, 2.1% active. mitochondrial fusion phenotypic screen, WT strain. inhibition, % at 10 µM; in the data active = inhibition above about 58%; tested in S. cerevisiae
L major viab – Leishmania major promastigote growth inhibition; Leishmania major promastigotes, resazurin fluorescence viability; inhibition, % at 10 µM; 200,000 tested, 9% active; AID 1063; in the data active = inhibition above about 50%;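 also: promastigotes grown with compound for 44 hours at 28 °C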
Active calls of the source: *; · = not tested or not shown. Shown are actives, neighbours in structure and some others; about 13% of the full set was active somewhere.

SMILES	RAM network inh	CHOP inh	WT yeast gro inh	L major viab
O=C(C1CCN(C2CC(=O)N(Cc3ccccc3)C2=O)CC1)N1CCCCCC1 (configuration not stated)	0	-17	-12	87*
Cc1cc(C)c(NC(=O)COC(=O)CSc2ccc(Br)cc2C)c(C)c1	8	6	-7	-6
CCOC(=O)c1c(OCC)[nH]c2c1cc(O)c1ccccc12	2	31	59*	99*
Cc1ccc(-c2csc(NC(=O)COc3ccc(N(C)S(=O)(=O)c4ccc(C)cc4)cc3)n2)cc1	5	60	-15	90*
CN1CCN(c2nc(-c3ccccn3)nc3ccccc23)CC1	2	-30	9	100*
Cc1ccc(S(=O)(=O)c2c(C)nn(C(C)(C)C)c2OC(=O)c2cccs2)cc1	4	72*	13	39
Cc1ccc(CCNC(=O)C2CC(c3ccc(C(F)(F)F)cc3)=NO2)cc1 (configuration not stated)	·	7	·	·
CCN=C1SC(C(=O)Nc2ccccc2)CC(=O)N1CC (configuration not stated)	0	-17	-6	-4
CCN(CC)S(=O)(=O)c1cccc(N=NC2=C(O)CCCC2=O)c1	1	42	-15	61*
O=C(CNC(=O)c1ccc(F)cc1)N/N=C/c1ccc(O)c([N+](=O)[O-])c1	0	18	-21	56*
O=C(Nc1cccc(Cl)c1)Nc1nnc(CSCCOc2ccc(Cl)cc2)s1	4	51	-2	9
O=C(CC1CCCCC1)NCc1nc(-c2ccccc2)no1	·	3	·	·
CC(C(=O)Oc1ccc2c(c1)OCO2)N1C(=O)c2ccccc2C1=O (configuration not stated)	3	40	8	-5
CC1CC(OCC(O)CN2CCOCC2)CC(C)(C)C1 (configuration not stated)	1	-13	0	77*
CC(=O)N1CCN(c2ccc(NC(=O)c3ccc(C(C)(C)C)cc3)cc2)CC1	1	-1	-21	97*
CO/N=C(\c1nonc1N)N1CCN(c2ccc(Cl)cc2[N+](=O)[O-])CC1	4	70	75*	2
CCOc1ccccc1NC(=S)NCCc1ccccc1	0	12	74*	9
CCc1ccc(NC(=S)N(CCN2CCCCC2)Cc2ccco2)cc1	0	7	5	95*
O=S(=O)(NC1CCN(Cc2ccccc2)CC1)c1ccc(Cl)cc1	·	-1	·	·
CCCOC(=O)CCCCCCCCC(O)CN1CCCCC1 (configuration not stated)	-1	14	12	-1
COc1ccc(NCc2ccc([N+](=O)[O-])s2)c(OC)c1	-1	26	-1	98*
O=Cc1ccc(OC(=O)c2cccnc2)cc1	2	3	-10	-5
CCOC(=O)C1=C(c2ccccc2)Nc2ncnn2C1c1cc(OC)cc(OC)c1OC (configuration not stated)	-1	22	-16	92*
O=C(O)c1ccccc1C(=O)NCCc1c(C(=O)O)[nH]c2ccc(Cl)cc12	·	2	·	·
Cc1nc2cc(NCc3nc4ccccc4n3Cc3ccccc3)ccc2n1C	3	3	9	27
SMILES	RAM network inh	CHOP inh	WT yeast gro inh	L major viab
CC1=CC(C)(C)Nc2ccc(OC(=O)CN3C(=O)CCC3=O)cc21	2	-261	-16	100*
Cc1ccc(-n2c(=O)c3ccc(C(=O)NCc4ccco4)cc3n(Cc3ccccc3C#N)c2=O)cc1	4	6	4	-4
O=C(COC(=O)c1ccccc1C(=O)c1ccc(Cl)c([N+](=O)[O-])c1)NC1CC1	5	106*	-11	9
O=S(=O)(Nc1ccc(Cl)cc1)c1ccc(N2CCOCC2)c(NC(=S)NCCN2CCOCC2)c1	1	81*	-11	-4
NC(=O)CN1CCN(C2CC(=O)N(CCc3ccccc3)C2=O)CC1 (configuration not stated)	1	2	-17	-7
COc1ccc(-c2cc([C@H]3[C@@H]4C=CCC[C@@]4(C)C(=O)N3Cc3ccccc3)ccc2F)cc1OC	·	21	·	·
O=C1CCCN1CCCNS(=O)(=O)c1ccc(Br)cc1	0	20	-6	2
CNC(=S)N(CCc1ccc(S(N)(=O)=O)cc1)C1CC(=O)N(c2ccccc2F)C1=O (configuration not stated)	9.4*	-17	-11	-7
CC(C)CC(NC(N)=O)C(=O)NCc1ccccc1Cl (configuration not stated)	2	3	12	-3
CCn1ccnc1CN(C)Cc1nc(CCC(C)C)no1	-1	30	-10	-3
CCC(C(=O)OCC(=O)Nc1ccc(SC(F)F)cc1)c1ccccc1 (configuration not stated)	8.4*	62	73*	-1
Brc1ccc(Oc2ncc(CN3CCOCC3)s2)cc1	0	-28	12	90*
COc1cccc(-n2nnc3c(=O)n(CC(=O)N4CCC(C)CC4)cnc32)c1	-1	12	-12	3
CC(C)[C@H](NC(=O)c1ccccc1)C(=O)OCC(=O)N1CCCCCC1	0	11	-11	-4
O=C(O)CC[C@@H](C(=O)O)N1C(=O)c2ccccc2C1=O	·	30	·	·
CN(Cc1cccs1)C(=O)Cn1cnc2ccccc2c1=O	0	6	-8	-4
CCCn1cnc2c1c(=O)n(CCCCC(C)=O)c(=O)n2C	·	-10	·	·
CCSc1nnc(NC(=O)CSc2nnc(CNC(=O)c3ccccc3F)o2)s1	2	-5	-5	85*
CN1CCc2nc(NC(=O)COc3ccc(C#N)cc3)sc2C1	4	12	0	12
COc1cc(OC)c(NC(=S)Nc2cccc(C(C)=O)c2)cc1Cl	2	-9	2	0
O=C(NC(NC(=S)Nc1c(Cl)cc(Cl)cc1Cl)C(Cl)(Cl)Cl)OCc1ccccc1 (configuration not stated)	8	88*	7	33
CCCCSc1nc(C)cc(SCC(=O)N/N=C/c2cccc(OC)c2O)n1	3	75*	17	99*
COc1ccccc1-n1c(SCC(=O)Nc2ccc(Br)cc2)nc(O)cc1=O	·	5	·	·
CC(C)N(C(=O)CS(=O)(=O)c1ccc(Cl)c(Cl)c1)C(C)C	-1	4	0	85*
O=C1c2ccccc2C(=O)C1c1ccc2ccccc2n1	2	92*	-11	33
SMILES	RAM network inh	CHOP inh	WT yeast gro inh	L major viab
CN1CCC2(CCN3CCc4c(oc5ccccc45)C3C2)N(C)C1=O (configuration not stated)	·	-4	·	·
Cn1c(C(C#N)/C(=N\S(=O)(=O)c2cccs2)c2ccccc2)nc2ccccc21 (configuration not stated)	9.6*	-22	-1	-6
COc1ccc(NC(=O)CSc2nnc(C3CCCCC3)n2-c2ccccc2)cc1	4	49	-2	70*
COc1ccc(-c2nc(-c3cccnc3)no2)cc1OC	·	-6	·	·
COc1cccc2c(SCC(=O)N/N=C/c3ccc(O)cc3O)cc(C)nc12	3	23	-6	20
CC(C)C(=O)N1CCN(c2ccc(NC(=O)c3ccc(Br)o3)cc2)CC1	2	-5	16	0
CC(=O)c1ccc(N2CCC(c3cc(-c4ccc(Cl)cc4Cl)n[nH]3)CC2)c([N+](=O)[O-])c1	3	40	2	16
COc1ccc(-c2nc(-c3ccccc3)c(-c3cc([N+](=O)[O-])ccc3C)[nH]2)cc1OC	1	27	45	65*
COc1cccc(OC)c1OCCCCN1CCC(Cc2ccccc2)CC1	-1	3	12	89*
